Results taken from PubChem BioAssay (NCATS).
Results filed as inconclusive are left out. Active and inactive are the calls of the source. Calls follow the shape of the dose curve; as a rule, active = well fitted inhibition curve with a large enough effect; inconclusive = small, poorly fitted or top-dose-only effect; inactive = flat fitted curve, though single readings scatter.

What was measured:
[1] = test system: CRL-7250; test: Cytotoxic Profiling of Annotated Libraries Using Quantitative High-Throughput Screening (AID 1296008); conditions: Five cell lines viability, CellTiter-Glo ATP luminescence, 48-72 h; max response: hits give low values; as to max response: % is scaled to controls: 0 for no effect and ±100 for the full control effect
How it was run: (§1)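 Cells exposed to compounds for 48 or 72 hr at 37 degrees Celsius. Viability read as ATP-coupled luminescence with CellTiter-Glo after 10 min at room temperature.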

[2] = test system: HEK293; test: as above; conditions: Five cell lines viability, CellTiter-Glo ATP luminescence, 48-72 h; max response: hits give low values
How it was run: as §1

[3] = test system: HaCat; test: as above; conditions: Five cell lines viability, CellTiter-Glo ATP luminescence, 48-72 h; max response: hits give low values
How it was run: as §1

[4] = test system: KB-3-1; test: as above; conditions: Five cell lines viability, CellTiter-Glo ATP luminescence, 48-72 h; max response: hits give low values
How it was run: as §1

[5] = test system: NIH3T3; test: as above; conditions: Five cell lines viability, CellTiter-Glo ATP luminescence, 48-72 h; max response: hits give low values
How it was run: as §1

[6] = test system: HEK293T; test: qHTS assay to identify novel small-molecules to repurpose for Merkel cell carcinoma treatment (AID 1296009); conditions: MCC and control cell lines, CellTiter-Glo viability, 72 h; series mostly up to 44.8 µM
How it was run: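 Cells were treated for 72 hr at 37 degree celsius with compounds in 8- or 11-point dose response. Viability was read by CellTiter-Glo luminescence, normalized to no-cell (cytotoxicity) and DMSO controls.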
Also: nearly all actives have a fitted effect of over 60% in size.

COc1c(C)c(OCC=C(C)C)cc2c1C(=O)NC2=O
inactive: max response [1] -3.35% | outcome [2] | max response [3] -14.7% | outcome [4] | max response [5] -1.16% | Potency [6]

CNC(=O)[C@H]1O[C@@H](n2cnc3c(NCc4ccc(N)c(I)c4)ncnc32)[C@H](O)[C@@H]1O
inactive: max response [1] -3.43% | outcome [2] | max response [3] -7.91% | outcome [4] | max response [5] -0.967% | outcome [6] inactive [at 9.27 µM]

C=C1CCC2C(OC(=O)C2(O)COC(C)=O)C2C(=C)C(O)CC12 (stereo unspecified)
inactive: max response [1] -7.9% | outcome [2] | max response [3] -8.75% | max response [4] 8.26% | max response [5] -5.53% | Potency [6]

COC1=CC(=O)O[C@@H](/C=C/c2ccccc2)[C@@H]1O
inactive: outcome [1] | outcome [2] | max response [3] 4.5% | outcome [4] | outcome [5] | Potency [6]

COc1cc(/C=C/C(=O)OC2CC3CCC2(C)C3(C)C)ccc1O (stereo unspecified)
inactive: outcome [1] | outcome [2] | max response [3] -0.121% | max response [4] 9.6% | outcome [5] | Potency [6]

C[C@@H]1O[C@@H](O[C@H]2[C@H](OC(=O)[C@]34CCC(C)(C)C[C@H]3C3=CCC5[C@@]6(C)CC[C@H](O[C@@H]7O[C@H](CO[C@@H]8OC[C@H](O)[C@H](O)[C@H]8O)[C@@H](O)[C@H](O)[C@H]7O)C(C)(C)C6CC[C@@]5(C)[C@]3(C)C[C@H]4O)OC[C@@H](O)[C@@H]2O)[C@H](O)[C@H](O)[C@H]1O[C@@H]1OC[C@H](O)[C@H](O[C@@H]2OC[C@@H](O)[C@H](O)[C@H]2O)[C@H]1O (stereo partly specified)
inactive: max response [1] -0.806% | outcome [2] | max response [3] -0.578% | outcome [4] | outcome [5] | outcome [6] inactive [at 9.27 µM]

C=CC1C(O[C@@H]2O[C@H](CO)[C@@H](O)[C@H](O)[C@H]2O)OC=C(C(=O)OC)C1Cc1nccc2c1[nH]c1ccccc12 (stereo partly specified)
inactive: max response [1] 3.98% | outcome [2] | max response [3] 1.01% | max response [4] 5.15% | outcome [5] | Potency [6]

O=c1c2ccccc2nc2n1CCC2O (stereo unspecified)
inactive: outcome [1] | outcome [2] | max response [3] 4.07% | outcome [4] | max response [5] 2.87% | Potency [6]

OC[C@H]1O[C@@H](Oc2cc(O)cc(-c3cc4ccc(O)cc4o3)c2)[C@H](O)[C@@H](O)[C@@H]1O
inactive: max response [1] 0.0775% | outcome [2] | max response [3] -4.29% | max response [4] 4.55% | max response [5] 4.16% | Potency [6]

COc1cc(/C=C/C(=O)O[C@H]2[C@H](OC(=O)/C=C/c3cc(OC)c(O)c(OC)c3)O[C@H](CO[C@@H]3O[C@H](CO)[C@@H](O)[C@H](O)[C@H]3O)[C@@H](O)[C@@H]2O)ccc1O
inactive: outcome [1] | outcome [2] | max response [3] -26% | max response [4] 7.55% | max response [5] -14.9% | Potency [6]

N#CCc1ccc(O)cc1O[C@@H]1O[C@H](CO)[C@@H](O)[C@H](O)[C@H]1O
inactive: outcome [1] | outcome [2] | max response [3] -21.9% | max response [4] -0.902% | outcome [5] | Potency [6]

COC(=O)c1cc(CN2CCN(C(=N)N)CC2)cc(C(=O)N2CCN(C(=O)c3ccc(C(=N)N)cc3)CC2)c1
inactive: outcome [1] | outcome [2] | max response [3] 1.52% | max response [4] 2.44% | outcome [5] | Potency [6]

COC1CC(OC2CCC3(C)C(=CCC4C3CCC3(C)C(C(C)O)CCC43O)C2)OC(C)C1OC1OC(C)C(OC2OC(COC3OC(COC4OC(CO)C(O)C(O)C4O)C(O)C(O)C3O)C(O)C(O)C2O)C(OC)C1O (stereo unspecified)
inactive: max response [1] -10.5% | outcome [2] | max response [3] -1.65% | outcome [4] | outcome [5] | outcome [6] inactive [at 9.27 µM]

OCC1=CC[C@@H]2C=CO[C@@H](O[C@@H]3O[C@H](CO)[C@@H](O)[C@H](O)[C@H]3O)[C@H]12
inactive: outcome [1] | outcome [2] | max response [3] -13.7% | outcome [4] | max response [5] -0.173% | Potency [6]

CC1(C)NC2N(C1=O)c1ccccc1C2(O)CC(C(=O)O)n1cnc2ccccc2c1=O (stereo unspecified)
inactive: outcome [1] | outcome [2] | max response [3] -3.78% | outcome [4] | max response [5] -5.13% | Potency [6]

COc1cc([C@@H]2Oc3c(OC)cc(CCCO)cc3[C@@H]2CO[C@@H]2O[C@H](CO)[C@@H](O)[C@H](O)[C@H]2O)ccc1O
inactive: outcome [1] | outcome [2] | max response [3] -11.2% | max response [4] 9.39% | outcome [5] | Potency [6]
